From PubChem BioAssay (NCI)
Where “and” joins values, the source holds several entries; their conditions need not be identical. Identical values can stand only once. About 83,000 compounds went through this panel and 20% of them were active in at least one assay; those are over-represented in the sample as a whole.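 Treatment: one concentration, 48 hours, 96-well format. Scoring: percent growth, with anything below 10 considered active.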 Values without a mark were called inactive. Calls of active or inactive are those of the source.

System: MDA-MB-468 breast
Test: NCI-60 one-dose screen, 48 h (100 = growth as untreated, 0 = no growth, -100 = all killed)
Settings: 10 µM unless noted

Compound	growth
O=C(c1ccccc1)c1ccc(N2C(=O)C3C4c5ccccc5C(/C=C/C(=O)c5ccccn5)(c5ccccc54)C3C2=O)cc1 (centres undefined)	21.9%
C=C1C(=O)O[C@@H]2C3C(=C(C)CC[C@@H]12)CC1O[C@]13C (some centres undefined)	19.3% [6.75 µM]
CC1CCNC(C)C1 (centres undefined)	99.2%
COc1cc(OC)cc(-c2ccc(-c3ccc(C(=N)N)cn3)o2)c1	-69.9% (active)
COc1ccc(/C=C/C(=O)c2cc3c(N)c(C(=O)Nc4ccccc4Cl)sc3nc2C)cc1	5.35% (active)
CCc1ccc2nc(NC(=O)Cc3csc(NC(=O)c4ccco4)n3)sc2c1	-54.2% (active)
CCN(CC)C(=S)SSC(=S)N(CC)CC	77.7% and 111%
Cn1cc(-c2nnc(-c3cn(C)c4ncccc34)s2)c2ccccc21	12.6%
Cc1cc(Cl)cc(Cc2cc(Cl)cc(C)c2O)c1O	50.2%
Cc1cc(CCNC=O)c(C)c2c1sc1ccccc12	71.4%
COc1cc(C)cc2oc3oc(=O)c(-c4csc(-c5cc6ccccc6oc5=O)n4)cc3c(=O)c12	102%
COc1ccc(C2C(C#N)=C(N)Oc3c2sc2ccc(C)cc32)cc1 (centres undefined)	-13.2% (active)
C(=C1c2ccccc2-c2ccccc21)c1ccccn1	22.4%
CC1(C)CC[C@]2(C(=O)O)CC[C@]3(C)C(=CC[C@@H]4[C@@]5(C)C[C@@H](Cc6cn([C@@H]7O[C@H](CO)[C@@H](O)[C@H](O)[C@H]7O)nn6)[C@H](O)C(C)(C)[C@@H]5CC[C@]43C)[C@@H]2C1	87%
O=C1CCC(N2Cc3c(C#CCCCNC(=O)c4cc5c(o4)C(=O)c4ccccc4C5=O)cccc3C2=O)C(=O)N1 (centres undefined)	-47.1% (active)
O=C1Nc2ccccc2C12CC(c1ccccc1)=NN2 (centres undefined)	66.4%
CN1C(=O)N(C)C2C1NN=c1s/c(=C\c3c[nH]c4ccccc34)c(=O)n12 (centres undefined)	39.5%
O=c1c2ccccc2nc(SCCN2CCCCC2)n1CCc1ccccc1	92%
O=S1(=O)CCC(N(/N=C/c2ccco2)c2ccccc2)C1 (centres undefined)	108%
Cc1cc(NC(=O)Nc2cc(Cl)ccc2C)no1	105%
COc1cc(Cn2c(-c3nonc3N)nc3ccccc32)ccc1C	40.9%
Cn1c2c(c3ccccc31)CCN1C[C@@H]3CCCC[C@H]3C[C@@H]21	-16.1% (active)
CCCCSCC(=O)c1ccccc1	113%
O=C1C2C(c3cccs3)C=C(c3ccc(Cl)cc3)N2C(=S)N1c1ccccc1 (centres undefined)	79.7%
